“And” between values parts separate entries of the source, which are not always exact repeats. Identical values can stand only once. Records with an inconclusive call do not appear. Some compounds were tested as several samples or in several runs, with calls that do not always agree. The source made the active and inactive calls. Rule for the calls: active = hit-call score of the fitted dose curve at least 0.9, where 1 is the maximum; inconclusive = response in the unintended direction; inactive = score below 0.9.
These compounds were tested against Cellular tumor antigen p53 (Homo sapiens) (UniProt P04637) (assay: TOX21_p53_BLA_p2_ratio: Tox21 HCT-116 p53 Agonism Beta-lactamase Assay, Ratio, Phase 2 (AID 2283592)).
Chain of Cellular tumor antigen p53 (Homo sapiens) (P04637 whole entry, looked up, the tested form may be a part): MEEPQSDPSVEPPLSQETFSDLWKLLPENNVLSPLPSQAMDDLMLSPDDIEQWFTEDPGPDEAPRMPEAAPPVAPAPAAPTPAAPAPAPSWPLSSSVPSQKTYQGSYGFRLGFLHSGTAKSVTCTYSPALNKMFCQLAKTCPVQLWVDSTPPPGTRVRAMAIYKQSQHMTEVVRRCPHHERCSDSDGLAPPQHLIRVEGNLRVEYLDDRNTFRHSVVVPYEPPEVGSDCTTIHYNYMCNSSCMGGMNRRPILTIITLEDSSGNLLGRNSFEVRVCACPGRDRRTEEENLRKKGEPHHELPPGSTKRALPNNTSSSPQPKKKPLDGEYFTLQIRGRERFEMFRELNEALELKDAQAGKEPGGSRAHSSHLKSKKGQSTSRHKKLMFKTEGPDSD
Excerpt: TOX21_p53_BLA_p2 is a cell-based, single-readout assay that uses HCT116, a human intestinal cell line, […] in a 1536-well plate.TOX21_p53_BLA_p2_ratio is an assay readout measuring reporter gene via receptor activity and designed using inducible reporter (beta lactamase induction) detected with GAL4 b-lactamase reporter gene. The signal is derived from the ratio of cleaved (ch2) to uncleaved (ch1) reporter gene substrate used as the measure of target activity.Data from the assay component TOX21_p53_BLA_p2_ratio was analyzed into 1 assay endpoint. This assay endpoint, TOX21_p53_BLA_p2_ratio, was analyzed in the positive analysis fitting direction relative to DMSO as the negative control and baseline of activity. Using a type of inducible reporter, gain-of-signal activity can be used to understand changes in the reporter gene as they relate to the gene TP53. Furthermore, this assay endpoint can be referred to as a primary readout, because this assay has produced multiple assay endpoints and this ratio serves a reporter gene function to understand target activity. To generalize the intended target to other relatable targets, this assay endpoint is annotated to the DNA binding intended target family, where the subfamily is tumor suppressor.
Thawing Method: Place 14 mL of pre-warmed thaw medium into a 15 mL of conical tub. Remove the vial of cells to be thawed from liquid nitrogen and thaw rapidly by placing at 37C in a water bath with gentle agitation for 1-2 minutes. Decontaminate the vial by wiping with 70% ethanol before opening in a biological safety cabinet. Transfer the vial contents drop-wise into 14 mL of thaw medium in a sterile 15-mL conical tub. Centrifuge cells at 900 rpm for 4 minutes and resuspend in thaw medium. Transfer contents to the T75 tissue culture flask containing Thaw Medium and place flask in a humidified 37C/5% CO2 incubator. Switch to growth medium at first passage.Propagation Method: Aspirate medium, rinse once in DPBS, add 0.25% Trypsin/EDTA and swirl to coat the cell evenly. Add an equal volume of Growth Medium to inactivate Trypsin after 2-3 minutes incubation at 37C. Centrifuge cells at 900 rpm for 4 minutes and resuspend in growth medium. Cell should be passage or fed at least twice a week.Assay Protocol: Harvest cells from culture in growth medium and resuspend in assay medium. 2.2 Dispense 4000 cells/5 uL/well into 1536-well black/clear bottom plates using a Multidrop dispenser. After the cells were incubated at 37C for 5 hours, 23 nL of compounds dissolved in DMSO were transferred to the assay plate by a PinTool resulting in a 217-fold dilution. Incubate the plates for 16 hours at 37C, 5% CO2. Add 1 uL of 6X LiveBLAzer FRET B/G (CCF4-AM) Substrate Mixture to each well using a BioRAPTR dispenser and incubate the plates at room temperature for 2 hours. Measure fluorescence intensity at 460 and 530 nm emission and 405 nm excitation by an Envision detector. Data is expressed as the ratio of 460nm/530nm emissions. Add 4 uL of Cell-titer Glo to each well using BioRAPTR and incubate the plates at room temperature for 2 hours. Measure fluorescence intensity by a VewLux plate reader.

Row | Compound | outcome | AC50
1 | Cl/C=C/Cl | inactive | –
2 | CCOP(OCC)OCC | inactive | –
3 | COP(=S)(OC)Oc1ccc(S(=O)(=O)N(C)C)cc1 | inactive | –
4 | CCCCCCCCCl | inactive | –
5 | CCOP(=O)(CN(CCO)CCO)OCC | inactive | –
6 | CCC(=O)C(CC(C)N(C)C)(c1ccccc1)c1ccccc1 (stereo not given) | inactive | –
7 | CC(C)(c1ccc(OCC2CO2)cc1)c1ccc(OCC2CO2)cc1 (stereo not given) | inactive | –
8 | OCc1ccco1 | inactive | –
9 | Nc1ccc(-c2ccc(N)c(Cl)c2)cc1Cl | – | 14.4 µM (active) and 13.7 µM (active) and 16.7 µM (active)
10 | COP(=O)(OC)O/C(=C\Cl)c1cc(Cl)c(Cl)cc1Cl | inactive | –
11 | CC(C)(C)c1cc(O)ccc1O | inactive | –
12 | CC(=O)C(Cl)C(=O)N(C)C (stereo not given) | inactive | –
13 | NC(=O)CF | inactive | –
14 | ClC1=C(Cl)[C@]2(Cl)[C@H]3[C@H]([C@H]4C=C[C@H]3C4)[C@@]1(Cl)C2(Cl)Cl | inactive | –
15 | ClCCBr | inactive | –
16 | COc1cc(-c2ccc(N)c(OC)c2)ccc1N | inactive | 63 µM (active)
17 | O=C(O)C(Cl)(Cl)Cl | inactive | –
18 | CCOC(=O)Nc1cccc(OC(=O)Nc2ccccc2)c1 | inactive | –
19 | CCN1CCC2(CC1)COc1cc3c(cc12)N(C(=O)c1ccc(-c2ccc(-c4nnc(C)o4)cc2C)cc1)CC3 | – | 64.8 µM (active)
20 | COP(=O)(OC)OC | inactive | –

Row | Compound | outcome | AC50
21 | Cn1sc(Cl)cc1=O | inactive | –
22 | COc1cccc(C=O)c1 | inactive | –
23 | C=C(C)C(=O)[O][Sn]([CH2]CCC)([CH2]CCC)[CH2]CCC | – | 41.1 µM (active)
24 | COP(=S)(OC)Oc1c(Cl)cc(C)cc1Cl | inactive | –
25 | N#Cc1ccccn1 | inactive | –
26 | O=C(Cc1ccccc1)c1ccccc1 | inactive | –
27 | COc1ccc(C=O)cc1 | inactive | –
28 | Clc1ccc(C2(Cn3cncn3)CC(Br)CO2)c(Cl)c1 (stereo not given) | – | 69.2 µM (active)
29 | C[C@H]1O[C@@H](O[C@H]2[C@@H](O)C[C@H](O[C@H]3[C@@H](O)C[C@H](O[C@H]4CC[C@@]5(C)[C@H](CC[C@@H]6[C@@H]5CC[C@]5(C)[C@@H](C7=CC(=O)OC7)CC[C@]65O)C4)O[C@@H]3C)O[C@@H]2C)C[C@H](O)[C@@H]1O | inactive | –
30 | Cc1cc(=O)[nH]o1 | inactive | –
31 | c1ccc(N=NNc2ccccc2)cc1 | inactive | –
32 | O=c1[nH]c(=O)[nH]c(=O)[nH]1 | inactive | –
33 | O=C1C(Cl)=C(Cl)C(=O)c2ccccc21 | inactive | –
34 | N#CN=C(N)N | inactive | –
35 | COC(=O)c1sccc1S(=O)(=O)NC(=O)Nc1nc(C)nc(OC)n1 | inactive | –
36 | CC(C)(c1ccccc1)c1ccc(O)c(C(C)(C)c2ccccc2)c1 | – | 43.2 µM (active) and 46.9 µM (active)
37 | COc1cc(OC)nc(NC(=O)NS(=O)(=O)c2ncccc2C(=O)N(C)C)n1 | inactive | –
38 | ClCC(Cl)CCl | inactive | –
39 | CCOC(=O)CP(=O)(OCC)OCC | inactive | –

Source: PubChem BioAssay (EPA / NIEHS)
